Measurements published in PubChem BioAssay AID1467 (National Center for Advancing Translational Sciences (NCATS), 2008).
Out of some 230,000 compounds screened, fewer than 10 were called active. The call rests on the fitted dose curve; in most records, active means well fitted curve in the direction sought with a large enough effect; inconclusive means small, poorly fitted or top-dose-only effect, or effect the other way, or another doubt; inactive means no such curve, though single readings can be large or run the other way. A selection follows.

target: Alpha-galactosidase A (Homo sapiens) (UniProt P06280); assay: qHTS Assay for Inhibitors of Human alpha-Galactosidase at pH 4.5.;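 further: 0% = full activity with enzyme and -100% = basal without enzyme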; conditions: purified enzyme, 4-MU-alpha-Gal fluorescence; series mostly up to 105 µM; activity change, negative = inhibition: at the top concentration
From the text: NIH Chemical Genomics Center [NCGC]
NIH Molecular Libraries Probe Production centers Network [MLPCN]
Assay Submitter (PI): Wei Zheng
Alpha-galactosidase is a homodimeric glycoprotein that hydrolyzes the terminal alpha-galactosyl moieties from glycolipids and glycoproteins. Deficiency of this enzyme results in Fabry Disease with progressive accumulation of globotriaosylceramide and other glycosphingolipids in vascular endothelial cells that causes renal failure, myocardial infarction and stroke, and premature death in patients. It has been reported that the improper folding and trafficking of alpha-galactosidase resulting from the genetic mutations may account for a significant numbers of Fabry patients. […] We optimized this alpha-galactosidase assay in 1536-well plate format for identifying the novel small molecule inhibitors with the structures other than the sugar analogs in order to develop the new pharmacological chaperones. Although this assay has the same protocol as PubChem AID 992, this is a separate project and, therefore, is published as a separate assay
NCGC Assay Protocol Summary:
This is a fluorogenic enzyme assay with 4-Methylumbelliferyl alpha-D-galactopyranoside as the substrate and human […] as the enzyme preparation. Upon the hydrolysis of this fluorogenic substrate, the resulting product, […]. 4-Methyllumbelliferone, can be excited at 365 nm and emits at 440 nm. This fluorescence which can be detected by a standard fluorescence plate reader. Data were normalized to the controls for basal activity (without enzyme) and 100% activity (with enzyme). In the AC50 values were determined from concentration-response data modeled with the standard Hill equation.
Assay buffer: 50 mM citric acid (titrated with potassium phosphate to pH 4.5), 0.005% Tween-20, pH 4.5. (pH 4.5 is an optimal condition for this enzyme assay)
1536-well assay protocol for the human alpha-galactosidase:
(1) Add 2 ul/well of enzyme (12 nM final)
(2) Add 23 nL compounds in DMSO solution. The final titration was 0.7 nM to 77 uM.
(3) Add 1 ul of substrate (400 uM final)
(4) Incubate at room temperature for 20 min.
(5) Add 2 ul stop solution (1M NaOH and 1M Glycine mixture, pH 10)
(6) Detect the assay plate in a ViewLux plate reader (PerkinElmer) with Ex=365 nm and Em=440nm.
Keywords: MLSMR, MLPCN, NIH Roadmap, qHTS, NCGC, : Alpha-galactosidase, Fabry Disease, pharmacological chaperone, chaperone therapy

Chain of Alpha-galactosidase A (Homo sapiens) (P06280 whole entry, looked up): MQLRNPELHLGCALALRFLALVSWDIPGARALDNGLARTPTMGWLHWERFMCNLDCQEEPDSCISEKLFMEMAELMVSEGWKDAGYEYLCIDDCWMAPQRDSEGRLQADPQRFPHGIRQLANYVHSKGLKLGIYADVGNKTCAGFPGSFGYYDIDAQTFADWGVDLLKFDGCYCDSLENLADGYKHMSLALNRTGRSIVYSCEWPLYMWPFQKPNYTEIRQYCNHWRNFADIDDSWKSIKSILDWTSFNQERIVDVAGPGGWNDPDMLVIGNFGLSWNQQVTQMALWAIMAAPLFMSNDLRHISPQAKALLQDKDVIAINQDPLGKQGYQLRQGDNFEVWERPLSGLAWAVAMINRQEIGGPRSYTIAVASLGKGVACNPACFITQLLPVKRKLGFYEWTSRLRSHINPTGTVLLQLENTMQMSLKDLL

For `C=C1c2cccc(OC)c2O[C@H](C(=O)OCC)[C@@H]1CCCCCC`, which “activity change, negative = inhibition” value is on record?
The value was -12.3% (inactive).

How did the “activity change, negative = inhibition” value turn out when `C=CCn1c2ccccc2c2nnc(SCc3[nH]c(=O)[nH]c3C(=O)CCCCC(=O)OCC)nc21` was run?
Its value is 6.4% (inactive).

Which “activity change, negative = inhibition” value does the source give for `O=C(COC(=O)CNC(=O)c1ccccc1F)NCC(F)(F)F` here?
The value was 2.03% (inactive).

For `COC(=O)C1=C(C(=O)OC)[C@@H]2N(C)c3ccccc3[C@@]23C[C@@H](C(=O)OC)N(S(=O)(=O)c2ccc(Br)cc2)C3=N1`, which “activity change, negative = inhibition” value is on record?
Its value is -2.66% (inactive).

For `O=C(NCCCN1CCOCC1)c1cc2c(s1)CCC2`, which “activity change, negative = inhibition” value is on record?
Its value is -4.48% (inactive).

How did the “activity change, negative = inhibition” value turn out when `CCOc1ccc(C2NC(=S)NC3=C2CCc2ccccc23)cc1` (stereo unspecified) was run?
The value was -7.19% (inactive).

`COc1cc(OC)c2c(-c3cccc(-c4cccc(N)c4)c3)cc(=O)oc2c1` was tested. Which “activity change, negative = inhibition” value did it give?
The value was -6.01% (inactive).

For `Cc1ccc(NC(=O)O[C@@H]2C(=O)c3cc(Br)ccc3O[C@H]2c2ccc3c(c2)OCO3)cc1Br`, which “activity change, negative = inhibition” value is on record?
Its value is -0.736% (inactive).

Which “activity change, negative = inhibition” value does the source give for `CC1=C(C)CC(C(=O)NNC(=O)c2ccccc2O)C(C(=O)O)C1` (stereo unspecified) here?
The value was 8.41% (inactive).

Which “activity change, negative = inhibition” value does the source give for `O=S(=O)(Cc1noc(-c2ccc(OC(F)(F)F)cc2)n1)c1ccc(F)cc1` here?
The value was -3.61% (inactive).

`COc1cc(CNCCN(C)C)ccc1OCc1c(F)cccc1Cl` was tested. Which “activity change, negative = inhibition” value did it give?
The value was 7.26% (inactive).

For `Clc1ccc(-c2csc(-c3ccncc3)n2)cc1`, which “activity change, negative = inhibition” value is on record?
The value was 0.359% (inactive).

For `CCOc1cc(N2CCOCC2)c(OCC)cc1NC(=O)c1ccc(C)s1`, which “activity change, negative = inhibition” value is on record?
Its value is 3.82% (inactive).

With `NC1CCN(O)C1=O` (stereo unspecified) as the compound, how does the “activity change, negative = inhibition” value read?
Its value is -1.41% (inactive).

`COc1ccc(S(=O)(=O)N(C)C)cc1NC(=O)CSc1ncccn1` was tested. Which “activity change, negative = inhibition” value did it give?
The value was -1.38% (inactive).

With `O=C(COc1ccccc1)N1CCN=C1SCc1cccc(F)c1` as the compound, how does the “activity change, negative = inhibition” value read?
Its value is -1.66% (inactive).

`CC(=O)/C(C)=N/O` was tested. Which “activity change, negative = inhibition” value did it give?
The value was 6.05% (inactive).

`CCO[C@H]1OC(C(=O)N2CCN(Cc3ccccc3)CC2)=C[C@@H](c2cn(C(C)=O)c3ccccc23)[C@@H]1CCCO` was tested. Which “activity change, negative = inhibition” value did it give?
The value was -8.17% (inactive).

For `C=C/C1=C/Cc2ccccc2[C@H](C[N+](=O)[O-])C(C(=O)OC)(C(=O)OC)C1`, which “activity change, negative = inhibition” value is on record?
Its value is -2.03% (inactive).

`NNC(=O)c1oc2nc(-c3ccccc3)cc(-c3ccco3)c2c1N` was tested. Which “activity change, negative = inhibition” value did it give?
Its value is -5.28% (inactive).

For `S=C(NCCCc1cnc[nH]1)NCCCN(Cc1ccc(Cl)c(Cl)c1)c1ccc(Br)cn1`, which “activity change, negative = inhibition” value is on record?
Its value is -6.2% (inactive).

With `Cc1cccc([C@H]2[C@@H]3C=CC[C@@H](C)[C@@H]3C(=O)N2Cc2ccccc2)c1` as the compound, how does the “activity change, negative = inhibition” value read?
Its value is -2.93% (inactive).

How did the “activity change, negative = inhibition” value turn out when `CCN(CCn1cccn1)C(=O)CC1C(=O)NCCN1Cc1cccc(OC)c1OC` (stereo unspecified) was run?
Its value is -3.26% (inactive).

`O=[N+]([O-])c1ccc(N2CCNCC2)cc1NCc1cccnc1` was tested. Which “activity change, negative = inhibition” value did it give?
The value was -23.8% (inactive).

How did the “activity change, negative = inhibition” value turn out when `S=C(NNC(=S)NC1CC2C=CC1C2)NC1CC2C=CC1C2` (stereo unspecified) was run?
The value was -8.67% (inactive).

How did the “activity change, negative = inhibition” value turn out when `COC(=O)N1C(/C=C/C=C/c2ccc(OC)cc2)=Cc2ccccc2C1CC(C)=O` (stereo unspecified) was run?
Its value is -1.09% (inactive).

Which “activity change, negative = inhibition” value does the source give for `COc1ccc(C(=O)COC(=O)c2nn(C)c(=O)c3ccccc23)c(OC)c1` here?
Its value is -26.1% (inactive).

For `COc1cccc(NC(=S)NCc2ccco2)c1`, which “activity change, negative = inhibition” value is on record?
The value was -7.84% (inactive).

How did the “activity change, negative = inhibition” value turn out when `Cn1c(SCC(=O)NC2CCCCC2)nnc1-c1ccc(N)cc1` was run?
The value was -1.25% (inactive).

`COC(=O)C1=C(C(=O)OC)[C@@H]2N(C)c3ccccc3[C@@]23C[C@@H](C(=O)OC)N(S(=O)(=O)c2cccs2)C3=N1` was tested. Which “activity change, negative = inhibition” value did it give?
Its value is -0.375% (inactive).

Which “activity change, negative = inhibition” value does the source give for `CN1CCC(=NNC(=O)CN(c2cccc(Cl)c2)S(C)(=O)=O)CC1` here?
Its value is -0.661% (inactive).

With `NC(=O)CC(NC(=O)Cc1cccc2ccccc12)c1ccc(NCc2cc(F)ccc2F)c([N+](=O)[O-])c1` (stereo unspecified) as the compound, how does the “activity change, negative = inhibition” value read?
Its value is 10.4% (inactive).

For `N#Cc1cccc(CS(=O)(=O)c2nnnn2-c2cc(C(F)(F)F)cc(C(F)(F)F)c2)c1`, which “activity change, negative = inhibition” value is on record?
Its value is -8.23% (inactive).

With `Cc1cc(C(=O)COC(=O)CNC(=O)c2ccc(F)cc2)c(C)n1Cc1ccco1` as the compound, how does the “activity change, negative = inhibition” value read?
The value was 1.82% (inactive).

Which “activity change, negative = inhibition” value does the source give for `OCCC1CN(Cc2ccc3nsnc3c2)CCN1C1CCCCC1` (stereo unspecified) here?
The value was -12.3% (inactive).

How did the “activity change, negative = inhibition” value turn out when `Cc1cc(C)cc(N(CC(=O)NCCSCc2ccco2)S(C)(=O)=O)c1` was run?
The value was 0.74% (inactive).

Which “activity change, negative = inhibition” value does the source give for `CC1CCN(c2c(NCc3ccc(C(=O)NCc4ccccc4)cc3)c(=O)c2=O)CC1` here?
The value was -4% (inactive).

For `CNC(=O)c1ccc(NC(=O)c2cccc(C(F)(F)F)c2)cc1`, which “activity change, negative = inhibition” value is on record?
Its value is -1.3% (inactive).

With `Nc1ccc(OCC(O)C[n+]2ccc(CCS(=O)(=O)[O-])cc2)cc1` (stereo unspecified) as the compound, how does the “activity change, negative = inhibition” value read?
The value was 5.66% (inactive).

`Cc1cccc2c1N(CCOc1ccccc1)C(=O)C2=O` was tested. Which “activity change, negative = inhibition” value did it give?
Its value is -14.8% (inactive).

`CN1C(=O)/C(=C\c2ccc(-c3ccccc3)o2)SC1=S` was tested. Which “activity change, negative = inhibition” value did it give?
Its value is 4.38% (inactive).

For `C/C(=N\NC(=O)c1cccc(N2CCCC2=O)c1)c1ccc(N)cc1`, which “activity change, negative = inhibition” value is on record?
The value was 0.376% (inactive).

Which “activity change, negative = inhibition” value does the source give for `CC(C)(C)Nc1c(-c2cccs2)nc2ccccn12` here?
Its value is 5.51% (inactive).

`Cc1csc(-c2coc3cc(O[C@@H]4O[C@H](CO)[C@@H](O)[C@@H](O)[C@H]4O)ccc3c2=O)n1` was tested. Which “activity change, negative = inhibition” value did it give?
The value was -1.54% (inactive).

With `c1ccc2c(c1)CSc1sccc1C2=C1CCNCC1` as the compound, how does the “activity change, negative = inhibition” value read?
Its value is 7.6% (inactive).

`CC(=O)CC(c1ccccc1)C1C(=O)Oc2ccccc2C1=O` (stereo unspecified) was tested. Which “activity change, negative = inhibition” value did it give?
Its value is -1.34% (inactive).

`COC(=O)C1=C(C(=O)OC)[C@@H]2N(Cc3ccccc3)c3ccccc3[C@@]23C[C@@H](C(=O)OC)N(S(=O)(=O)c2ccc(C(F)(F)F)cc2)C3=N1` was tested. Which “activity change, negative = inhibition” value did it give?
Its value is -8.58% (inactive).

`O=C(NCCN1CCOCC1)c1ccc2c(c1)N(Cc1ccc(Cl)cc1)CCS2` was tested. Which “activity change, negative = inhibition” value did it give?
The value was 19.9% (inactive).

How did the “activity change, negative = inhibition” value turn out when `C/C=C(\C)C(=O)OC1C(OC(=O)C2(C)OC2C)c2cc3ccc(=O)oc3cc2OC1(C)C` (stereo unspecified) was run?
Its value is -3.44% (inactive).

Which “activity change, negative = inhibition” value does the source give for `CNC(=S)N1CCC(NC(=O)C(Cc2ccc(F)cc2)NC(C)=O)CC1` (stereo unspecified) here?
Its value is 2.08% (inactive).

With `Cc1oc2cc([N+](=O)[O-])c(O)c([N+](=O)[O-])c2c1C(=O)c1ccc(Br)cc1` as the compound, how does the “activity change, negative = inhibition” value read?
Its value is 0.458% (inactive).

Which activity change, negative = inhibition does the source give for `CCc1ccc(NC(=O)C(=O)N/N=C(\C)CC(=O)NCCOC)cc1` here?
Its activity change, negative = inhibition is 3.4% [at 21.1 µM] (inactive).

`CCOc1ccc(NC(=O)c2ccc(CSc3nnnn3C)cc2)cc1` was tested. Which “activity change, negative = inhibition” value did it give?
The value was 5.27% (inactive).

`COC(=O)C1=C(C(=O)OC)[C@@H]2Nc3ccccc3[C@@]23C[C@@H](C(=O)OC)N(S(=O)(=O)c2ccc([N+](=O)[O-])cc2)C3=N1` was tested. Which “activity change, negative = inhibition” value did it give?
Its value is -1.19% (inactive).

Which “activity change, negative = inhibition” value does the source give for `COc1ccc(Nc2ncnc3ccc(OC)cc23)cc1` here?
The value was -4.49% (inactive).

For `C[N+]1(CC(O)COc2ccccc2)CCN(C(=O)c2ccc([N+](=O)[O-])cc2)CC1` (stereo unspecified), which “activity change, negative = inhibition” value is on record?
Its value is -12.9% (inactive).

How did the “activity change, negative = inhibition” value turn out when `C/C=C(\C)C(=O)O[C@H]1CC(C)=C2C(=O)C=C(C)C2[C@@H]2OC(=O)[C@@](C)(OC(=O)C=C(C)C)C21` (stereo partly specified) was run?
The value was 0.518% (inactive).

How did the “activity change, negative = inhibition” value turn out when `Cc1nc(SCc2ccc(F)cc2)c([N+](=O)[O-])[nH]1` was run?
The value was -11% (inactive).

Which “activity change, negative = inhibition” value does the source give for `C=CCN1C(=O)C(Cc2ccc(OCC)cc2)SC1=Nc1ccc(C(=O)O)cc1` (stereo unspecified) here?
The value was -0.326% (inactive).

How did the “activity change, negative = inhibition” value turn out when `Cc1ccc(C)c(-n2nnnc2SCC(=O)c2c(N)n(C)c(=O)n(C)c2=O)c1` was run?
Its value is 7.01% (inactive).

How did the “activity change, negative = inhibition” value turn out when `COc1ccc2c(c1)O[C@@H](c1ccc3c(c1)OCO3)[C@H](OC(=O)NCc1ccco1)C2=O` was run?
The value was -8.2% (inactive).
